Experimental findings from PubChem BioAssay AID588342 (National Center for Advancing Translational Sciences (NCATS), 2011) are described below.

Among all 360,000 compounds or so, about 25,000 (6.9%) were called active. Entries that show only a call come without a potency. Roughly 9% stayed inconclusive and do not appear here. Calls follow the shape of the dose curve; as a rule, active = well fitted inhibition curve with a large enough effect; inconclusive = small, poorly fitted or top-dose-only effect; inactive = flat fitted curve, though single readings scatter. For the sample, actives were picked, then their nearest neighbours and some compounds at random.
Potency is read from the fitted curve at half-maximal effect.

Chain of Luciferin 4-monooxygenase (Photinus pyralis) (P08659 whole entry, looked up): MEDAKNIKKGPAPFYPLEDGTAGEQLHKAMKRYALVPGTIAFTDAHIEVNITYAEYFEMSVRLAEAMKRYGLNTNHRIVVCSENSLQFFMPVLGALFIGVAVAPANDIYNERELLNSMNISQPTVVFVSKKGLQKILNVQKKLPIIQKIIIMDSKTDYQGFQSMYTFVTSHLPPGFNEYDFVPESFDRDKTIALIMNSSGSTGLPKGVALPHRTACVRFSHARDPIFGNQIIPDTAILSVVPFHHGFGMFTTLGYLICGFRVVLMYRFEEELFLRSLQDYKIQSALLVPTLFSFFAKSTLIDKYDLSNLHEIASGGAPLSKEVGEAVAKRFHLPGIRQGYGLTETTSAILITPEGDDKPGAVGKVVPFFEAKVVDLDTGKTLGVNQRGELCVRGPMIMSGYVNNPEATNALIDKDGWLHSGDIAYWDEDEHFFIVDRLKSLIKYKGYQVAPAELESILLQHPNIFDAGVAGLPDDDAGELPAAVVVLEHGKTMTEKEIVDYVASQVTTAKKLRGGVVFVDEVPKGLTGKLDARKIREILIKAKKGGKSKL

The assay has as its target Luciferin 4-monooxygenase (Photinus pyralis) (UniProt P08659). Nature of the assay: qHTS profiling assay for firefly luciferase inhibitor/activator using purifed enzyme and Km concentrations of substrates (counterscreen for miR-21 project). Also: nearly all actives have a fitted effect of over 55% in size. The settings on record: purified FLuc, luminescence inhibition; series mostly up to 57.5 µM. In outline: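 Biochemical qHTS of compounds, final roughly 60 µM downward over six points, against 10 nM purified firefly luciferase using Km concentrations of substrates (10 uM D-luciferin, 10 uM ATP) in Tris acetate pH 7.5 buffer; luminescence output.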
(qHTS replaces the single test concentration by a dilution series.)
For `Brc1ccc2nc(N3CCCC3)sc2c1`, the Potency was 7.57 µM (active).
Turning to `Cc1ccc(-c2nn(CCC(=O)Nc3ccc(Cl)c(Cl)c3)c(=O)c3ccccc23)cc1`, the Potency result was “inactive”.
In the case of `CCS(=O)(=O)c1ccc(O)c(NC(=O)COc2ccc(Cl)cc2)c1`, the Potency is 16.9 µM (active).
For `CCOc1ccc(C(=O)Nc2ccc(CN3CCOCC3)cc2)cc1Cl`, the Potency is 7.57 µM (active).
With `O=C(O)c1ccccc1N=N/C(=N/Nc1cc(S(=O)(=O)O)ccc1O)c1ccccc1`, the Potency is 16.9 µM (active).
In the case of `FC(F)(F)c1cccc(NC(=S)Nc2cccc(Cl)c2)c1`, the Potency entry was “inactive”.
On to `CCCOc1cccc(C(=O)Nc2ccccc2C(=O)N2CCN(C)CC2)c1`, for which the Potency entry was “inactive”.
In the case of `COc1ccc(/C=C2/C(=O)OCc3cc(OC)c(OC)cc32)c(OC)c1`, the Potency is 12 µM (active).
As for `Fc1ccc(-c2nn(-c3ccccc3Cl)c3c2cnc2ccccc23)cc1`, the entry is “inactive”; as for `COc1ccccc1OCCCC(=O)Nc1ccc2c(c1)OCCO2`, “inactive”.
As for `Cc1ccc2c(=O)c(C(=O)c3ccc(Cl)cc3)cn(CC(=O)NC3CCCCC3)c2n1`, the entry is “inactive”; as for `CCOC(=O)CC1(NC(=O)c2cc(COc3cncc(Cl)c3)on2)CCCCC1`, “inactive”; as for `COc1cc(NC(=O)c2nc3ccccc3nc2C)cc(OC)c1OC`, “inactive”.
`Cc1cc(C)cc(OCC(=O)Nc2ccc(N3CCOCC3)cc2N2CCOCC2)c1`: the Potency result was “inactive”.
In the case of `CCOc1cccc2sc(N3CCN(C(=O)C4CC4)CC3)nc12`, the Potency entry is “inactive”.
As for `COc1cc(C(CC(=O)NCCC(C)C)N2Cc3ccccc3C2=O)cc(OC)c1OC` (stereo unspecified), the entry is “inactive”; as for `CSCCC(NC(=O)c1ccco1)C(=O)OCC(=O)Nc1ncc(Cl)c(C)c1Cl` (stereo unspecified), “inactive”.
Regarding `NC(=O)C1CCN(C(=O)/C(=C/c2ccco2)NC(=O)c2ccccc2)CC1`, the Potency result was “inactive”.
Consider `Cc1ccc(-n2c(SCC(=O)Nc3cccc(F)c3)nc3c(oc4ccccc43)c2=O)cc1C`, for which the Potency result is “inactive”.
Regarding `O=C(NNC(=S)NC1CC2CCC1C2)c1ccc(Cl)cc1` (stereo unspecified), the Potency entry is “inactive”.
As to `COc1ccc(Cn2ccnc2SCC(=O)Nc2ccc3c(c2)OCO3)cc1`, the Potency entry is “inactive”.
As to `COc1cccc(N(CC(=O)NC2CCCC2)C(=O)CCCC(=O)Nc2ccccn2)c1`, the Potency result was “inactive”.
To `COc1cccc(CNC(=O)COC(=O)CN2C(=O)NC3(CCCCC3C)C2=O)c1` (stereo unspecified) belongs “inactive”.
Turning to `Cc1ccc(C(=O)COC(=O)c2cccc(N3C(=O)c4c(C)nc5ccccc5c4C3=O)c2)cc1C`, the Potency is 2.69 µM (active).
`CC(=O)Nc1cccc(C(=O)OCC(=O)NCc2cc(C)c(O)c(C)c2)c1`: the Potency was 15.1 µM (active).
Regarding `COc1cc(C)ccc1OCCSc1nc2ccc(NC(=O)c3ccc(C)cc3)cc2s1`, the Potency result was “inactive”.
As for `CCc1nc2ccccc2c(C(=O)NCc2ccc(OC)cc2)c1C`, the Potency entry is “inactive”.
On to `COc1cccc(Nc2ncccc2C(=O)O)c1`, for which the Potency was 19 µM (active).
As for `COc1ccc(C(=O)NCC2CCCCC2)cc1S(=O)(=O)N1CCCC1`, the entry is “inactive”; as for `Cc1cc(NC(=O)c2cccc(N3C(=O)CCC3=O)c2)no1`, “inactive”.
Take `CCOc1cccc(-c2nn3c(-c4ccccn4)nnc3s2)c1`: the Potency result was “inactive”.
To `O=C(CC1SC(=Nc2ccccc2)N(Cc2ccccn2)C1=O)Nc1cccc(Cl)c1` (stereo unspecified) belongs “inactive”.
To `CCNC(=O)c1cc2n(n1)CCCN(Cc1ccc(C)cc1)C2=O` belongs “inactive”; to `Cc1ccc(CSc2nc3ccsc3c(=O)n2CCC(C)C)cc1`, “inactive”; to `Cc1ccc2nc(-c3ccncc3)cc(C(=O)Nc3ccc(OC(F)F)cc3)c2c1`, “inactive”.
Consider `CCOC(=O)Cn1c(=O)n(-c2ccccc2OC)c2nc(-c3cccc(F)c3)nc(C(N)=O)c21`, for which the Potency entry is “inactive”.
Take `COc1cc(/C=C2/C(=O)NN(c3cccc(Cl)c3)C2=O)cc(Br)c1O`: the Potency was 30.1 µM (active).
Turning to `CC(=O)N1CCCc2cc(S(=O)(=O)N3CCC(C(=O)NC4CCCCC4)CC3)ccc21`, the Potency result is “inactive”.
Turning to `CN1C(=O)/C(=C\c2ccc(-c3ccccc3)o2)SC1=S`, the Potency is 2.39 µM (active).
Regarding `CC1=C(C(=O)OCC(C)C)C(c2ccc(OCc3ccccc3)cc2)N2C(=O)CCSC2=N1` (stereo unspecified), the Potency entry is “inactive”.
Take `O=C(COC(=O)c1ccccn1)NNC(=O)c1ccc([N+](=O)[O-])cc1`: the Potency entry is “inactive”.
Take `CC(C)(C)Nc1nc(-c2ccccn2)nc2ccccc12`: the Potency result is “inactive”.
As for `CCN(C(=O)Cn1c(=O)nc(-c2ccccc2)c2cc(Cl)ccc21)c1cccc(C)c1`, the Potency entry was “inactive”.
As for `Cn1c(=O)c2sccc2n2c(CCC(=O)NCc3ccccc3Cl)nnc12`, the Potency result is “inactive”.
As for `COc1cccc(C(=O)Nc2ccc(NC(=O)c3ccco3)cn2)c1`, the figure is 21.3 µM (active).
Consider `Cc1nc2cc(NCc3cccs3)ccc2n1C`, for which the Potency was 15.1 µM (active).
As for `Cc1ccc(C(=O)NC2CCN(C(=O)Nc3ccc(F)cc3)CC2)cc1`, the entry is “inactive”; as for `COc1ccc(-c2ccc(=O)n(CC(=O)Nc3ccc(Br)cc3F)n2)cc1`, “inactive”.
With `CCCCc1nn2c(=O)cc(COC(=O)c3ccc(NC(=O)c4ccccc4C)cc3)nc2s1`, the Potency entry is “inactive”.
With `COc1cccc(CNC(=O)C(NS(=O)(=O)c2ccc3nc(C)sc3c2)C(C)C)c1` (stereo unspecified), the Potency result is “inactive”.
Turning to `CCc1ccc(N(CC(=O)NCc2cccnc2)S(=O)(=O)c2ccccc2)cc1`, the Potency is 0.135 µM (active).
To `COc1ccccc1C(=O)NC(CCSC)C(=O)NNC(=O)c1csc(N2CCOCC2)n1` (stereo unspecified) belongs “inactive”; to `CC(C)(C)c1ccc(SCCc2ccncc2)cc1`, 26.9 µM (active); to `Cc1cccc(NC(=O)Nc2cccc(Oc3c(F)c(F)c(F)c(F)c3F)c2)c1`, “inactive”.
To `CCCCc1ccc(NS(=O)(=O)c2cccc(C(=O)N3CCCN(C)CC3)c2)cc1` belongs “inactive”.
As to `COc1cc2nc(NCC(C)c3ccccc3)n3nc(-c4ccccc4)nc3c2cc1OC` (stereo unspecified), the Potency result was “inactive”.
On to `Cc1cc(-c2nc(C)c(-c3nnc(SCC(=O)Nc4ccccc4)n3C)s2)no1`, for which the Potency entry is “inactive”.
`CC1CCN(S(=O)(=O)c2ccc3c(c2)N(CC(=O)NCCc2ccccc2)C(=O)CO3)CC1`: the Potency entry is “inactive”.
To `COCCNc1nnc(SCC(=O)NNC(=O)c2ccco2)s1` belongs “inactive”; to `C=CCN1CCN(C(=O)CCCc2ccccc2)CC1`, 2.13 µM (active); to `Cc1ccc(SCCC(=O)NC(C(C)C)C(C)C)cc1`, “inactive”.
As for `CC1=C(C(=O)N2CCN(c3cccc(C(F)(F)F)c3)CC2)C2(CCCCC2)OC1=O`, the Potency result was “inactive”.
In the case of `Cc1ccc(/C=N/NC(=O)COc2ccccc2-c2ccccc2)cc1`, the Potency entry was “inactive”.
As to `COc1cc(OC)c(NC(=O)N2CC3CCCN3c3ccccc32)cc1Cl` (stereo unspecified), the Potency entry was “inactive”.
As for `CCc1ccc(CN(Cc2ccco2)C(=O)c2ccccc2Cl)cc1`, the entry is “inactive”; as for `Cc1nn(-c2ccccc2)c(CC(C)(C)C(=O)O)c1C(=O)O`, “inactive”.
